Laboratory results published in PubChem BioAssay AID1259376 (The Scripps Research Institute Molecular Screening Center, 2018).
The whole screen tested about 4,700 compounds, of which about 360 (7.7%) were called active.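 The calls were made as follows: active = inhibition above a cutoff derived from the DMSO control wells (cut at about 30% in these data); inactive = the rest.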 These entries were drawn from the full list.

test: AlphaScreen optical interference compounds, counter-screen for MITF inhibitor project, biochemical, triplicate (AID 1259376); conditions: LysRS AlphaScreen counterscreen, signal interference, at 2.6 µM, hits give high values

Compound | inhibition
c1cc2c(cc1CNc1nc(Nc3ccc(N4CCOCC4)cc3)c3ncn(C4CCCCC4)c3n1)OCO2 | -14.4% (inactive)
CC(=O)NS(=O)(=O)c1ccc(-c2ccc(C=C(C#N)C#N)o2)cc1 | 3.05% (inactive)
Cc1ccc(C(C)C)c(OCCN2CCNCC2)c1 | -3.79% (inactive)
COc1ccc(-c2nc(Nc3cc(OC)c(OC)c(OC)c3)c3[nH]cnc3n2)cc1 | 16.5% (inactive)
C=CCNC(=O)c1sc(=S)n(CC)c1N | -4.06% (inactive)
CCc1ccc(OCCCCn2ccnc2)cc1 | 0.71% (inactive)
COc1cc2nc(-c3cccc(C(C)=O)c3)nc(N)c2cc1OC | 13.2% (inactive)
Cc1ccc(C)n1C(Cc1ccccc1)C(=O)O (configuration not stated) | -2% (inactive)
COc1ccc(CN2CCC(C(=O)N3CCN(Cc4ccccc4)CC3)CC2)cc1 | 8.38% (inactive)
Cn1c(-c2ccc(F)cc2)cnc1NCc1cccnc1 | -4.79% (inactive)
CN1CCN(CCC(=O)N/N=C/c2ccsc2)CC1 | -5.86% (inactive)
CCCn1c(C)cc(-c2csc(NC(=O)Cc3ccsc3)n2)c1C | 12% (inactive)
COc1cc(CN2CCN(Cc3ccc(C)cc3)CC2)c([N+](=O)[O-])cc1OC | 13.5% (inactive)
O=C(c1ccc2c(c1)C(=O)N(Cc1cccnc1)C2=O)c1ccc2c(c1)C(=O)N(Cc1cccnc1)C2=O | 24.6% (inactive)
O=C1c2ccccc2C(O)N1Cc1ccccc1Cl (configuration not stated) | 0.5% (inactive)
CC(=O)c1ccc(NC(=O)C(C)NCc2ccc(C)cc2)cc1 (configuration not stated) | 15.9% (inactive)
COc1ccc(CNCC2CN(CC(C)C)CCO2)cc1 (configuration not stated) | 10.1% (inactive)
O=C(CNCc1cccnc1)Nc1ccc(C(=O)N2CCCCC2)cc1 | 8.3% (inactive)
Cc1cc(C(C)(C)C)ccc1OCCN1CCNCC1 | -9.28% (inactive)
COc1ccc2c(c1)CC(C(=O)Nc1ccc(-c3cn[nH]c3)cc1OCc1ccccc1)CO2 (configuration not stated) | 22.5% (inactive)
COc1ccc(CN2CCN(Cc3cccnc3)CC2)cc1OCc1ccccc1 | 10.3% (inactive)
COc1cccc(C(=O)N2CCN(Cc3cc(OC)c(OC)cc3OC)CC2)c1 | 7.33% (inactive)
COCc1nc2ccccc2n1CCc1noc(-c2ccco2)n1 | -8.54% (inactive)
CCN(CCN(C)C)Cc1c(Cl)cccc1Cl | -9.64% (inactive)
O=C(O)CCCCCNC(=O)/C(=C\c1ccco1)NC(=O)c1ccccc1 | -2.96% (inactive)
CCN1CCN(CCOCCOc2ccccc2OCc2ccccc2)CC1 | 9.59% (inactive)

Compound | inhibition
CCc1ccc(NC(=O)CS(=O)CC(=O)NCCCc2ccccc2)cc1 (configuration not stated) | -4.98% (inactive)
Cc1ccc(CN2CCN(Cc3ccncc3)CC2)cc1 | 16.6% (inactive)
COc1cccc(CN2CCC(C(=O)NCCc3ccccc3)CC2)c1 | 13.6% (inactive)
COc1ccc(CN2CCN(Cc3ccccc3OC)CC2)cc1Br | 7.62% (inactive)
Cc1cccc(CSc2n[nH]c(=O)[nH]c2=O)c1 | -7.01% (inactive)
C/C(N)=C(/C#N)C(=O)COC(=O)c1c2c(nc3ccccc13)/C(=C/c1ccco1)CC2 | -24.2% (inactive)
OCCOCCN1CCN(Cc2ccc(Cl)cc2)CC1 | 3.33% (inactive)
O=C(C1CCN(Cc2nc3ccccc3[nH]2)CC1)N1CCN(c2ccccn2)CC1 | 13.8% (inactive)
CN1CCC(N2CCN(c3ccccc3Cl)CC2)CC1 | 14.1% (inactive)
CCN1CCN(CCCOc2ccc(C(C)=O)cc2OC)CC1 | 19.6% (inactive)
COc1cc(CN2CCN(C(=O)C(c3ccccc3)c3ccccc3)CC2)cc(OC)c1OC | 9.83% (inactive)
Cc1nc2sc(C(c3ccccc3Cl)N3CCC4(CC3)OCCO4)c(O)n2n1 (configuration not stated) | 13.3% (inactive)
CCC(C)NCCOCCOc1cc(C)cc(C)c1C (configuration not stated) | -2.01% (inactive)
COc1ccc(OC)c(CN2CCN(Cc3ccccc3OC)CC2)c1 | 18.2% (inactive)
CCCS(=O)(=O)N1CCN(Cc2ccc(OC)c(OCc3ccccc3)c2)CC1 | 9.8% (inactive)
COc1ccc(Br)cc1CN1CCN(CCOCCO)CC1 | -5.73% (inactive)
c1cc2c(cc1CN1CCN(C3CCCC3)CC1)OCO2 | 2.1% (inactive)
CCNc1nc(NCC)nc(C(=O)O)n1 | 77% (active)
COc1ccc(COCC(O)CNCC(C)(C)CN(C)C)cc1OC (configuration not stated) | 3.11% (inactive)
CC(=O)N1CCN(CC(=O)Nc2ccc(C)c(F)c2)CC1 | 5.18% (inactive)
C=CCn1c(SCC(=O)Nc2nc3ccccc3s2)nc(O)cc1=O | -1.43% (inactive)
CCc1cccc(OCCOCCn2ccnc2)c1 | -2.1% (inactive)
O=c1c2ccccc2ncn1CCCCOc1ccccc1F | 7.91% (inactive)
Cc1cnc(NCc2ccc3c(c2)OCO3)nc1Nc1ccccc1 | 7.89% (inactive)
COc1ccc(C(CNCc2cc(=O)oc3cc4c(cc23)CCC4)N2CCOCC2)cc1 (configuration not stated) | 13% (inactive)
COc1ccc(CN2CCN(Cc3cc(OC)ccc3OC)CC2)cc1 | -1.01% (inactive)

Compound | inhibition
CC1CCCC(N2CCN(Cc3ccccc3Cl)CC2)C1 (configuration not stated) | -7.94% (inactive)
CCN(CC)C(=O)C1CCCN(Cc2cccc(Cl)c2)C1 (configuration not stated) | 14.2% (inactive)
COc1ccc(CN2CCCC(C(=O)N3CCCCC3)C2)cc1 (configuration not stated) | -1.29% (inactive)
O=[N+]([O-])c1ccccc1CN1CCN(Cc2ccccc2C(F)(F)F)CC1 | 9.98% (inactive)
COc1ccc(OCCCC(=O)Oc2ccc(OC)cc2)cc1 | 3.96% (inactive)
NC(=O)COC(=O)/C=C/c1ccc(I)o1 | 16.2% (inactive)
NS(=O)(=O)c1cccc(NC(=O)COc2ncnc3sc(-c4ccccc4)cc23)c1 | 20.8% (inactive)
COc1cccc(-c2ncnn2-c2sc3c(c2C#N)CCCCC3)c1 | 17.1% (inactive)
COc1ccc(Br)cc1CN1CCN(C(=O)c2cccnc2)CC1 | -9.47% (inactive)
O=[N+]([O-])c1ccc(OCc2nnc(SCCN3CCOCC3)n2-c2ccccc2)cc1 | -4.47% (inactive)
CC1CN(CCOc2ccccc2[N+](=O)[O-])CC(C)O1 (configuration not stated) | 13.4% (inactive)
O=[N+]([O-])c1ccccc1S(=O)(=O)N1CCN(C2Cc3ccccc3C2)CC1 | 15% (inactive)
COc1cccc(CN2CCN(C/C=C/c3ccccc3)CC2)c1OC | 5.04% (inactive)
CS(=O)(=O)N1CCN(Cc2cccc(Cl)c2)CC1 | -4.82% (inactive)
O=C(Cc1cccs1)N/N=C\C=C\c1ccco1 | -6.28% (inactive)
Fc1cccc(CN2CCN(C3CCC(c4ccccc4)CC3)CC2)c1 (configuration not stated) | 21.8% (inactive)
C1=CC2CC1CC2CN1CCN(Cc2c[nH]c3ccccc23)CC1 (configuration not stated) | 2.75% (inactive)
Cc1nnc(N2CCC(Cc3ccccc3)CC2)c2ccccc12 | 6.39% (inactive)
COc1ccc(OC)c(CN2CCN(Cc3ccc(Cl)cc3)CC2)c1 | 15.1% (inactive)
COc1cc(CN(CCN(C)C)Cc2ccccc2)cc(OC)c1 | 2.44% (inactive)
CCN1CCN(CC(=O)N/N=C/c2cccc(Cl)c2)CC1 | 3.65% (inactive)
COc1ccc(C(=O)NCCN2CCN(c3nc4c(C)c(C)ccc4s3)CC2)cc1 | -2.39% (inactive)
COc1ccc2c(c1)CC(c1nc(Nc3ccc4cnccc4c3)c3ccccc3n1)CO2 (configuration not stated) | 8.8% (inactive)
Fc1ccc(CN2CCN(C3CCCC3)CC2)cc1 | 5.37% (inactive)
c1cc2c(cc1CN1CCN(C3CCCCC3)CC1)OCO2 | 2.75% (inactive)
O=C(OCCN1CCOCC1)c1c(Cl)nc2sccn12 | 10.9% (inactive)

Compound | inhibition
COC(=O)C(C)CN1CCN(Cc2ccc3c(c2)OCO3)CC1 (configuration not stated) | 13.8% (inactive)
CC1CCN(S(=O)(=O)c2ccc(Cl)c(C(=O)Nc3ccccc3[N+](=O)[O-])c2)CC1 | 14.3% (inactive)
Cc1nc(NC2CC2)cc(-c2ccc(F)cc2)n1 | 14.2% (inactive)
C=CCc1cc(C)ccc1OCCCn1ccnc1 | 7.18% (inactive)
CSc1nnc(SCc2nc3sc(C(=O)O)c(C)c3c(=O)[nH]2)s1 | 11.5% (inactive)
COc1ccc(Cn2nnc(C(=O)Nc3cccc(Cl)c3)c2N)cc1 | 14.3% (inactive)
Cc1nc(NC(=O)c2cc(Br)ccc2Cl)sc1C | 12.2% (inactive)
COC(=O)c1cccc(NS(=O)(=O)c2ccc3ccccc3c2)c1C | 21.9% (inactive)
Cc1ccc(C(C)C)c(OCC#CCN2CCNCC2)c1 | 14.9% (inactive)
Cc1ccc(NC(=O)COC(=O)CCC(=O)Nc2sc3c(c2C(N)=O)CCC3)cc1F | 6.94% (inactive)
Cc1ccccc1NC(=O)NCCOc1cc(N2CCCC2)ncn1 | 13.1% (inactive)
CC1(C)CC(=O)C2=C(C1)Nc1ccccc1N(C(=O)Cc1ccccc1)C2c1ccc(-c2ccc([N+](=O)[O-])cc2)o1 (configuration not stated) | 15% (inactive)
COc1cccc(OC)c1C(=O)N1CCN(Cc2cccnc2)CC1 | 14.3% (inactive)
C[C@@H](OCc1ccccc1)[C@@H]1NC(=O)[C@H]2CN(C(=O)Nc3cccc(F)c3)CCN2C1=O | 1.57% (inactive)
Nc1ccc(S(=O)(=O)O)c2cc(S(=O)(=O)O)cc(O)c12 | 38.9% (active)
CCOc1cccc(C2C(C(=O)OCCOc3ccccc3)=C(C)NC3=C2C(=O)CCC3)c1 (configuration not stated) | 14.4% (inactive)
Cc1ccc(NC(=O)CNCCCSc2ccccc2)cc1C | 20.6% (inactive)
N#Cc1nc(COc2cccc(Cl)c2)oc1NCCCn1ccnc1 | 65.7% (active)
Cc1cc(NC(=O)CNCCCN(C)C)no1 | 1.07% (inactive)
O=C(CNCc1ccc(F)cc1)Nc1ccc(N2CCCC2)cc1 | 25.2% (inactive)
COc1ccc(CN2CCN(Cc3cc(OC)c(OC)c(OC)c3)CC2)cc1 | 14.7% (inactive)
CCN1CCN(CCCCOc2ccccc2F)CC1 | 6.82% (inactive)
COCCCN1C(=O)c2cccc3c(C(=O)c4ccccc4)ccc(c23)C1=O | 12.9% (inactive)
COc1cc(CN2CCN(Cc3cccnc3)CC2)cc(OC)c1OC | 18.8% (inactive)
